# Measurements as given in ChEMBL document CHEMBL4513216, “Probing the Open Global Health Chemical Diversity Library for Multistage-Active Starting Points for Next-Generation Antimalarials” (ACS Infect Dis, 2020).
# Hit rate of the full screen: of about 69,000 compounds, about 8,600 (12%) showed an effect of 50% or more. This is one part of a sample in which strong results are shown more often than they occur.
# System: Plasmodium berghei
# Experiment: Screen against P. berghei liver stage (PbLuc), transformed with Luciferase, at 10uM
# Assay type: functional, HepG2
# Details: tested at 10 uM
row,SMILES,INHIBITION [%]
1,Cc1nc2c(N(C)Cc3ccnn3C)nc(N)nc2n1C,32.3
2,CCOCCCNC(=O)CN(c1cc(C)cc(C)c1)S(C)(=O)=O,34.2
3,CC(C)OCCSCCn1nc2ccccn2c1=O,1.41
4,COc1cc(CN2CCC(O)(c3ccc(C)cn3)CC2)cc(Cl)c1OC,51.3
5,CCNC(=O)c1cc2n(n1)CCCO2,9.41
6,O=C(Cc1cccs1)NCc1ccnc(C2CCCOC2)n1 (centres undefined),53.8
7,CNC(=O)[C@@]12CCO[C@@H]1CCN(S(=O)(=O)c1cc(C)cc(C)c1)C2,54.4
8,COCCN(CCN(C)C)C(=O)NC1CCc2ccccc2C1 (centres undefined),-65.3
9,O=C([C@H]1CC[C@@H]2[C@@H](CCN2Cc2nccs2)O1)N1CCOCC1,-1.12
10,CCNc1nnc(SCC(=O)N2CCN(Cc3ccc(Cl)s3)CC2)s1,40.5
11,N#Cc1cccnc1OC1CCN(S(=O)(=O)c2c(F)cccc2F)CC1,54.6
12,Cc1cc(C(=O)NCC(O)c2c(Cl)cccc2Cl)nn1C (centres undefined),25.2
13,CC(C)c1nccn1-c1cccc(C2CCCN(S(=O)(=O)N(C)C)C2)n1 (centres undefined),50.1
14,OCCN1CCN(CCOCC(F)(F)F)CC1,28.3
15,O=C(c1cnccn1)N1CCCC(C2=Nc3ccccc3S(=O)(=O)N2)C1 (centres undefined),16.705
16,Fc1cccc(-n2nc(C3CC3)nc2CCn2cnnn2)c1,24.8
17,CN1CCOC(C(=O)Nc2nc(-c3ccccc3F)n[nH]2)C1 (centres undefined),-35.9
18,CCN(C(=O)c1nc2c(s1)CCCN2C(C)=O)C(C)C,5.68
19,CC(C)(C)c1ccc(CN2C[C@H]3CC(O)C[C@H]3C2)c(OCC(N)=O)c1 (some centres undefined),-2.85
20,Cn1c(SCC(N)=O)nnc1-c1csc2c1CCCC2,-21.8
21,CCn1ccc(-c2cc(NCCCOc3cccc(C)c3)nc(C)n2)n1,75.9
22,Cn1cc(CN2CCCN(C(=O)c3sccc3C#N)CC2)cn1,-5.25

row,SMILES,INHIBITION [%]
1,Cc1cc(C2CCCN2Cc2nc3c(cnn3C)c(=O)[nH]2)on1 (centres undefined),27.6
2,CN(CCOc1cccc(S(C)(=O)=O)c1)CC(F)F,31.1
3,CN1C(=O)CC(C(=O)O)C12CCN(Cc1ccc(F)cc1Cl)CC2 (centres undefined),18.8
4,O=C1NC2(CCNCC2)CC1c1ccccc1 (centres undefined),49.7
5,CN1CCN(C(=O)Cc2ccc(F)cc2)Cc2cccnc21,-69.9
6,Cc1nc(CC(=O)N2CCCC2Cn2cccn2)cs1 (centres undefined),19.4
7,O=C(NCc1ncc(-c2ccccc2)o1)NC1CCC(O)CC1 (centres undefined),61.9
8,Cc1noc(C)c1CN(C)Cc1csc(-c2ccccc2F)n1,62.8
9,O=C(c1cccs1)N1CCc2c(nc(N3CCCC3)[nH]c2=O)C1,34
10,Cc1cc(Oc2ccccc2)nc(C2CCCCN2)n1 (centres undefined),16.5
11,CN(CC1Cc2ccccc2CN1C)C(=O)CSc1ccccn1 (centres undefined),-4.91
12,CC(C)c1noc(CN(Cc2ccccc2)C2CC2)n1,54.5
13,COc1ccc(CNC(=O)c2ccc(Cl)cc2F)cc1C(=O)O,-8.55
14,CC(C)(C)CN1CCC(c2nccnc2Nc2cnccn2)CC1,-0.232
15,Cc1ccccc1OCCCC(=O)NCc1ccnc(O)c1,9.6
16,COCCC(=O)N1CCC(c2ncncc2-c2ccnc(N)c2)C1 (centres undefined),0.696
17,CNC(=O)[C@@H]1[C@H]2CNCCN2C[C@H]1c1ccccc1,11.6
18,CC(C)c1cc(C(=O)N2CCC3(CCc4ccccc4C(=O)N3)C2)no1 (centres undefined),2.415
19,Cc1ncncc1C(=O)N1CCCC1c1c(C)nn(C)c1Cl (centres undefined),1.78
20,CC(C)c1cc(C2CCCN2C(=O)CN2C(=O)CCNC2=O)no1 (centres undefined),5.91
21,CCNC(=O)[C@@H]1C[C@H](N)CN1Cc1ccc2cccc(Cl)c2n1,35.4
22,O=C1NCC2(CCC(C(=O)N3CCCC(O)C3)CC2)Oc2ccccc21 (centres undefined),8.72

row,SMILES,INHIBITION [%]
1,O=S(=O)(c1ccccc1F)N1CCC(Oc2cccnn2)CC1,43.3
2,COc1ccnc(N2CCN(C(=O)Cc3ccsc3)CC2)n1,-47.6
3,O=C(C1CC=CC1)N1CCc2c(COCc3ccncc3)cncc2C1,6.8
4,CCO[C@H]1CC[C@H]2[C@H]1OCCN2C(=O)c1nn(C)c2ccccc12,67.3
5,CC(c1ccccc1)N(C)C(=O)CN1CCN(c2cnccn2)CC1 (centres undefined),47.2
6,CC(C)CCC(=O)Nc1ccc2oc(=O)n(CCN(C)C)c2c1,-34.8
7,COc1ccc(O[C@H]2COCCN(C(=O)c3ccno3)C2)cc1,-11.1
8,COc1ccc(-c2ccccc2CCN)c(OC)c1OC,50.8
9,Cc1cc(NC(=O)N2CCN(C)CC2C)n(CCC#N)n1 (centres undefined),53.4
10,Nc1nc(CN2CCCC2Cn2cncn2)nc2ccccc12 (centres undefined),-26.22
11,CN(C(=O)c1ccccn1)c1nc2c(s1)CCc1c-2cnn1C,74.5
12,CCCc1nc2c(c(C)c(C)n2Cc2ccccn2)c(N)c1CC,68.1
13,CCC1CN(C(=O)c2ccc(=O)[nH]n2)CCC(=O)N1Cc1ccccc1 (centres undefined),25
14,Cc1nn(-c2ccc(F)cc2)c2[nH]nc(N)c12,46.4
15,O=S1(=O)CCC(CNc2cc(-c3ccccc3)nc3ccnn23)C1 (centres undefined),93.6
16,O=C(NCc1nc(NC2CCCC2)c2cc(Cl)ccc2n1)c1cncs1,68.6
17,Cc1nccc(C2CCCN(C(=O)c3cncnc3)C2)n1 (centres undefined),-38.3
18,O=c1[nH]c(N2CCCCC2)nc2c1CCN(Cc1cccnc1)C2,8.72
19,CC1(c2[nH]ncc2C(N)=O)CCN(S(=O)(=O)c2ccccc2)CC1,11.1
20,CCn1nnc2c1C(COCCN(C)C)CN(Cc1ccco1)C2 (centres undefined),62.3
21,O=C(NC[C@H]1C[C@@H]2CCN1C[C@@H]2CN1CCCCC1)Nc1ccsc1,33.2
22,CSc1ccc(C(C(=O)O)N2CCC(CO)CC2)cc1 (centres undefined),53.9

row,SMILES,INHIBITION [%]
1,Cc1nc[nH]c1CN1CCOC(c2ccc(Cl)c(Cl)c2)C1 (centres undefined),69.4
2,CCN1CCN(C(C)CNC(=O)Nc2nnc(C(C)C)s2)CC1 (centres undefined),-11.6
3,COC(=O)c1ccccc1NC(=O)c1c(C)cn(C)c1CC(=O)O,19.2
4,CN(C)c1ncccc1CNC(=O)NCc1ccco1,-36.3
5,CC(=O)N[C@@H]1CN(Cc2ccco2)C[C@H]1c1ccc(C)o1,32.8
6,CN(C)C(=O)[C@H]1C[C@H]2[C@H](CCN2Cc2ccc3c(c2)OCO3)O1,18.5
7,Cn1cccc1C(=O)N1CCCCC1c1ccn2ccnc2n1 (centres undefined),-11.7
8,Cn1ncc2c1NC(=O)CC2c1cc(Cl)ccc1F (centres undefined),8.49
9,Cc1nn(C)c2ncc(CN3CCN(c4ncccn4)CC3)cc12,7.3
10,CC1CN(C)CCN1C(=O)c1ccn(-c2ccccc2Cl)n1 (centres undefined),-25.6
11,COc1ccccc1OCCNC(=O)CN1CCN(C)CC1C (centres undefined),16.657
12,CN(C)c1ncccc1CNC(=O)N1CCCC1c1cccs1 (centres undefined),4.71
13,O=C(NCCc1ccc(F)cc1)NCC(O)c1cccc(F)c1 (centres undefined),18.2
14,CCN(CC)C1CCN(C(=O)NCc2cccc(NC(C)=O)c2)C1 (centres undefined),-4.15
15,COc1ccc(OCCN2CCC(c3ccnn3CCO)CC2)cc1,11.4
16,O=C(c1cc2c([nH]c1=O)CCC2)N1CCCC1c1ccccc1 (centres undefined),-19.7
17,CS(=O)(=O)c1cc(C(=O)NS(=O)(=O)Cc2ccc(F)cc2)ccc1Cl,37.7
18,CC(C)CN1CCc2[nH]cnc2C12CCN(C(=O)c1cc[nH]n1)CC2,48.5
19,Cn1cc(C(=O)NCCc2csc(-c3ccccc3)n2)ccc1=O,-8.92
20,CCN(CC1CCOC1)C(=O)c1cc(Cl)c2c(c1)OCO2 (centres undefined),56.6
21,COc1cc(CNC(=O)CNc2cc(Cl)ccc2OC)ccn1,14.4
22,O=C(NCC1CCOCC1)[C@H]1C[C@@H]2CCN(Cc3ccccc3)C[C@H]2O1,32.2

row,SMILES,INHIBITION [%]
1,Cn1c(=O)c2cc(C(=O)NCCc3ccccc3)ccc2n(C)c1=O,-0.371
2,Cc1c(F)cc(C(=O)O)cc1S(=O)(=O)Nc1ccccc1,20.265
3,COc1cc2ncn(Cc3ncc[nH]3)c(=O)c2cc1OC,64.1
4,COCc1cc(N2CCOCC2)n2nccc2n1,-11.9
5,O=C(NCCNc1ncccn1)C1CC(=O)N(Cc2ccccc2)C1 (centres undefined),-24.2
6,CCc1nc(CN2CCCCC2C(N)=O)cs1 (centres undefined),-2.43
7,COCC(=O)N1CCCC(c2csc(NC(C)=O)n2)C1 (centres undefined),-55
8,CCOCC(=O)NCCc1nc(C)cc(C(F)(F)F)n1,20.4
9,Cc1ccc(CCNc2ncnc3sc4c(c23)CCNC4)o1,-158
10,CCC(C)(CC(=O)OC)NCc1noc(C)n1 (centres undefined),-31.9
11,Cc1ccc(CNC2CC3(CCN(CCO)CC3)c3ccccc32)s1 (centres undefined),60.2
12,COc1c(C2CCCN2C(=O)c2cccnc2N(C)C)c(C)nn1C (centres undefined),23.4
13,CC(C)CN1CCC2(COCc3cnc(-c4ccccc4)nc32)C1 (centres undefined),69.3
14,O=C(C[C@@H]1COC[C@H]2CN(C3CCOCC3)C[C@@H]12)Nc1cnccn1,42.5
15,COc1ccc(C(C(=O)O)N(C)Cc2c(C)nn(C)c2C)c(C)c1 (centres undefined),26.9
16,CCS(=O)(=O)Nc1cnn(Cc2cccc(C)c2)c1,-2.64
17,Cc1ccc(C(=O)N2CCn3c(COCC4CC4)cnc3C2C)s1 (centres undefined),-3.24
18,CN(C)CCNC(=O)c1cc(-c2cnc(N3CCCC3)nc2)cn1C,63.7
19,CS(=O)(=O)NCc1cncc2c1CCN(C(=O)N1CCCC1)C2,37.2
20,CCN(CC)S(=O)(=O)N(C)Cc1ccc2c(c1)OCCO2,-85
21,COCc1cnc2n1CCN(C(=O)c1cc3cc(Cl)ccc3o1)C2C (centres undefined),46.6
